Assay results reported in PubChem BioAssay.
Calls of active or inactive are those of the source.

What was measured:
[1] = E. coli DRC41 culture turbidity changes, primary screen, E. coli filamentation inducer project, strain DRC41, OD650, 48 h (AID 1152);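 note: E. coli MC1000 strain DRC41 lacking acrAB efflux pump and sulA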; conditions: E. coli DRC41 (acrAB sulA), higher = more signal, called active from +8 up or from −8 down
[2] = small-molecule binders of probe aLefty1, primary screen, biochemical, small-molecule microarray, 635/667 nm fluorescence (AID 1153); conditions: higher = more signal;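 note: score merges spot fluorescence with signal-to-noise ratio from the scanned slide images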
[3] = PSAC antagonists in infected red cells, primary screen, cell-based, P. falciparum Indochina, OD700, 1 h (AID 1154); conditions: P. falciparum Indochina infected RBC osmotic lysis, higher = more signal, called active from +8 up or from −8 down
[4] = PSAC antagonists in infected red cells, primary screen, cell-based, P. falciparum Indochina, OD700, 2 h (AID 1155);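 note: lysis reports solute entry through the parasite surface anion channel PSAC; channel blockers reduce lysis of infected cells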; conditions: P. falciparum Indochina infected erythrocytes, osmotic lysis OD700; higher = more signal, called active from +8 up or from −8 down
[5] = osmotic lysis modulators in infected erythrocytes, primary screen, PSAC antagonist project, cell-based, P. falciparum Indochina, OD700, 3 h (AID 1156); conditions: higher = more signal, called active from +8 up or from −8 down
[6] = PSAC antagonists in infected red cells, primary screen, cell-based, P. falciparum Indochina, OD700, 18 h (AID 1157); conditions: P. falciparum Indochina infected erythrocytes, osmotic lysis OD700, 18 h; higher = more signal, called active from +8 up or from −8 down
[7] = modulators of S6 phosphorylation in cells, primary screen, cell-based, A549, cytoblot, luminescence, serum-stimulated (AID 1158); conditions: A549 phospho-S6 cytoblot, 5 h, higher = more signal;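 note: serum-stimulated A549 lung adenocarcinoma cells; signal is phosphorylated S6 detected by cytoblot immunostaining with HRP secondary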
[8] = biological target: NADPH oxidase 2 (Homo sapiens) (UniProt P04839); test: NOX2-dependent H2O2 signal modulators, primary screen, NOX inhibitor project, cell-based, HEK293-NOX2, PMA-stimulated, Amplex Red fluorescence (AID 1159); conditions: 45 min, higher = more signal, called active from +8 up or from −8 down; note: test concentration not given here
Chain of NADPH oxidase 2 (Homo sapiens) (P04839 whole entry, looked up): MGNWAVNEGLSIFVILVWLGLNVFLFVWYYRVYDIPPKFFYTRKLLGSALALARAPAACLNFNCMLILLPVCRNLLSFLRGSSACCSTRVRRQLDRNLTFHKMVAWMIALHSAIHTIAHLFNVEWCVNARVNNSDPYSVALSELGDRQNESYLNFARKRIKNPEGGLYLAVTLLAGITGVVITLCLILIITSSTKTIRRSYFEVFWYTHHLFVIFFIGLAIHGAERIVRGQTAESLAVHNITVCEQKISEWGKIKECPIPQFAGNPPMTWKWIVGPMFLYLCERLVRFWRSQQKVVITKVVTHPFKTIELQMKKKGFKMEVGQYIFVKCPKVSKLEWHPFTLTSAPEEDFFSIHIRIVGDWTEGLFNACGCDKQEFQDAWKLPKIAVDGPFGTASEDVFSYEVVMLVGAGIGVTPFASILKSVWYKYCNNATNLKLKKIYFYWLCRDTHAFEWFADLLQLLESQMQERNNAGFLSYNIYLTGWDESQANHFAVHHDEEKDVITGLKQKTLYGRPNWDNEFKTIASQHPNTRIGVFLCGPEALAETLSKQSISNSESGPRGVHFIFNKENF

[9] = biological target: NADPH oxidase 4 (Homo sapiens) (UniProt Q9NPH5); test: NOX4-dependent H2O2 signal modulators, primary screen, NOX inhibitor project, cell-based, HEK293-NOX4, tetracycline-induced, Amplex Red fluorescence (AID 1160); conditions: 45 min, higher = more signal, called active from +8 up or from −8 down
Chain of NADPH oxidase 4 (Homo sapiens) (Q9NPH5 whole entry, looked up): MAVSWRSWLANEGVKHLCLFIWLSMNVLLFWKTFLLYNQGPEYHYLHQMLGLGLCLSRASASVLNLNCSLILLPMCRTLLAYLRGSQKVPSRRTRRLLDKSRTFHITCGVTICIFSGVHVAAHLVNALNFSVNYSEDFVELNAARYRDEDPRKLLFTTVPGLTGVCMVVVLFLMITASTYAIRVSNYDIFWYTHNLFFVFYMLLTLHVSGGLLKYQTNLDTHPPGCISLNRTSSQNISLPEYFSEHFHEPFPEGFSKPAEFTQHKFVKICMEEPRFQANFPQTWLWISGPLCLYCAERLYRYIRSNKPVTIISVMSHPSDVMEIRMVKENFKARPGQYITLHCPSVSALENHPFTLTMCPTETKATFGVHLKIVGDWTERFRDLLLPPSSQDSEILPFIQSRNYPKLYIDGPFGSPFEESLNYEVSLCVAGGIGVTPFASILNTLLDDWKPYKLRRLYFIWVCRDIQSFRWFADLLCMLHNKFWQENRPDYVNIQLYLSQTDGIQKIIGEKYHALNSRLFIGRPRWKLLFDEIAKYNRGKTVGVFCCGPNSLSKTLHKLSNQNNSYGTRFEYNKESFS

[10] = biological target: NADPH oxidase 5 (Homo sapiens) (UniProt Q96PH1); test: NOX5-dependent H2O2 signal modulators, primary screen, NOX inhibitor project, cell-based, HEK293-NOX5, Amplex Red fluorescence (AID 1161); conditions: HEK293-NOX5, ionomycin, 45 min, higher = more signal
Chain of NADPH oxidase 5 (Homo sapiens) (Q96PH1 whole entry, looked up): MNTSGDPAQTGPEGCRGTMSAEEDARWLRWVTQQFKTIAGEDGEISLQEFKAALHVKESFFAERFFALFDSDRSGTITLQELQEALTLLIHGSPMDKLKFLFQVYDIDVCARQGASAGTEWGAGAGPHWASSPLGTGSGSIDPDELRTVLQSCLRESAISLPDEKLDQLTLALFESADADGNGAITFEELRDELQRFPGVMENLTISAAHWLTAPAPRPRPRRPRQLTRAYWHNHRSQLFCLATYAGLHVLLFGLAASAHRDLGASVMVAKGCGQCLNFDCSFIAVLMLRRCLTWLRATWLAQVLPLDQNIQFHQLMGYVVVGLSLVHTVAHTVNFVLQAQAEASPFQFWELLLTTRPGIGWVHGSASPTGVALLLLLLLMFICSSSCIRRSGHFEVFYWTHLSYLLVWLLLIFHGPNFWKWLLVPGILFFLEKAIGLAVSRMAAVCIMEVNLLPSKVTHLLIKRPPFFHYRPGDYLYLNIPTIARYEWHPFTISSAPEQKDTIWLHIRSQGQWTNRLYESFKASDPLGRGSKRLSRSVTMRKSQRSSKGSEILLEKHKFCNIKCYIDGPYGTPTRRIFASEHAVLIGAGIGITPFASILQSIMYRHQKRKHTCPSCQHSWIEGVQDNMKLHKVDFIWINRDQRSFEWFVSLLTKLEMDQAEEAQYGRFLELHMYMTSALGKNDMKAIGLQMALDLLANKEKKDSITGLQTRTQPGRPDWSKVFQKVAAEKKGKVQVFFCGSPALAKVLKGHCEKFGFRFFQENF

[11] = A549 cell viability effects, profiling panel, calcein-AM fluorescence, 48 h, basal (AID 1162); conditions: higher = more signal; note: test concentration not given here
[12] = adipocyte viability effects, profiling panel, cell-based, 3T3-L1 adipocytes, calcein-AM fluorescence, 48 h, basal (AID 1163); conditions: 3T3-L1 adipocytes viability, higher = more signal; note: test concentration not given here
[13] = HepG2 cell viability effects, profiling panel, calcein-AM fluorescence, 48 h, basal (AID 1164); conditions: higher = more signal; note: test concentration not given here
[14] = MM1S cell viability effects, profiling panel, calcein-AM fluorescence, 48 h, basal (AID 1165); conditions: higher = more signal;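 note: viability of MM1S multiple myeloma cells under basal unstimulated conditions; test concentration not given here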
[15] = basal RPMI8226 viability, no added stimulus, profiling panel, cell-based, calcein-AM fluorescence, 48 h, PK04 Diversity Set (AID 1166); conditions: RPMI8226 myeloma viability, higher = more signal;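 note: cells grown under basal conditions without added stimulus; test concentration not given here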
[16] = basal HepG2 mitochondrial membrane potential changes, profiling panel, cell-based, JC-1 fluorescence, 24 h, 100 nL compound (AID 1167); conditions: higher = more signal; note: test concentration not given here
[17] = basal 3T3-L1 adipocyte mitochondrial potential changes, profiling panel, cell-based, JC-1 fluorescence, 3T3-L1 adipocytes, 24 h, 100 nL compound (AID 1168); conditions: JC-1 mitochondrial fluorescence, higher = more signal, called active from +8 up or from −8 down; note: test concentration not given here
[18] = basal RPMI8226 mitochondrial membrane potential changes, profiling panel, cell-based, JC-1 fluorescence, 24 h, 100 nL compound (AID 1169); conditions: RPMI8226 myeloma, JC-1 mitochondrial potential fluorescence, higher = more signal; note: test concentration not given here
[19] = basal MM1S mitochondrial membrane potential changes, profiling panel, cell-based, JC-1 fluorescence, 24 h, 100 nL compound (AID 1170); conditions: higher = more signal; note: test concentration not given here
[20] = A549 lung cancer cell viability effects, profiling panel, resazurin fluorescence, 24 h, PK04 Diversity Set (AID 1171); conditions: higher = more signal, called active from +8 up or from −8 down; note: test concentration not given here

SMILES	z-score [1]	composite z-score [2]	z-score [3]	z-score [4]	z-score [5]	z-score [6]	z-score [7]	z-score [8]	z-score [9]	z-score [10]	z-score [11]	z-score [12]	z-score [13]	z-score [14]	z-score [15]	z-score [16]	z-score [17]	z-score [18]	z-score [19]	z-score [20]
CCOc1cc(C(O)C2C=CC3C(=O)N(C4CCCCC4)C(=O)C3N2Nc2ccc(OC)cc2)ccc1O (stereo not given)	-0.0582 (inactive)	0.666	6.34 (inactive)	0.679 (inactive)	1.04 (inactive)	0.265 (inactive)	-0.089	-2.2 (inactive)	-3.71 (inactive)	-2.46	0.366	-0.786	0.772	0.26	-0.141	0.551	0.283 (inactive)	-0.0341	-1.87	0.265 (inactive)
C=C(COC)/C(=C/C[C@@H](OC(=O)c1ccncc1)c1ccc(CO)o1)c1cnc2ccccc2c1	0.149 (inactive)	0.471	4.66 (inactive)	1.24 (inactive)	1 (inactive)	0.234 (inactive)	-0.188	-0.627 (inactive)	-1.24 (inactive)	-1.54	-0.308	0.513	-0.607	-0.164	0.575	-0.65	0.654 (inactive)	0.0268	-0.151	0.331 (inactive)
COc1ccc(C(O)C2C=CC3C(=O)N(c4ccccc4)C(=O)C3N2Nc2ccccc2)cc1OCc1ccccc1 (stereo not given)	-1.1 (inactive)	0.0924	3.82 (inactive)	1.49 (inactive)	0.421 (inactive)	1.1 (inactive)	-1.39	-1.19 (inactive)	-3.65 (inactive)	-2.48	0.677	-1.4	1.29	0.337	-0.29	-1.02	-0.514 (inactive)	-0.307	-0.699	0.789 (inactive)
CCCN1C(=O)[C@]2(Cc3ccccc3)N=C(c3ccc(OCCCO)cc3)O[C@@H]2c2ccccc21	0.655 (inactive)	0.268	34 (active)	27.2 (active)	1.25 (inactive)	4.25 (inactive)	1.56	-2.25 (inactive)	0.187 (inactive)	-1.27	0.0649	0.932	-1.26	-1.26	-4.03	0.596	2.77 (inactive)	-1.21	-1.1	-0.593 (inactive)
COCCOC(=O)N1C(=O)[C@@]2(c3cc(C#CC4(O)CCCCCC4)ccc31)[C@H](C(N)=O)[C@H]1C(=O)O[C@H](c3ccccc3)[C@H](c3ccccc3)N1[C@@H]2c1ccccc1OCCO	0.127 (inactive)	-1.03	4.94 (inactive)	2.11 (inactive)	3.54 (inactive)	1.62 (inactive)	0.563	2.63 (inactive)	0.164 (inactive)	0.38	-1.86	0.73	-4.88	-3.42	-4.59	-2.32	1.57 (inactive)	-1.17	-1.7	-2.63 (inactive)
C=C(CCCC)C(=O)CC[C@@H](OC(=O)c1cccnc1)c1ccccc1OCCO	0.225 (inactive)	-0.101	22.3 (active)	5.38 (inactive)	0.88 (inactive)	0.871 (inactive)	0.315	-1.73 (inactive)	-0.158 (inactive)	-1.44	-0.528	0.101	-0.14	-3.21	-2.92	0.0547	0.361 (inactive)	-0.754	-1.33	0.335 (inactive)
CC(C)CNC(=O)[C@@]1(c2ccc([N+](=O)[O-])cc2)CC(=O)N(C2CCCCC2)[C@@H]1c1ccc(CO)cc1I	-0.826 (inactive)	0.213	10.8 (active)	2.15 (inactive)	3.67 (inactive)	0.794 (inactive)	-0.183	0.685 (inactive)	0.486 (inactive)	1.74	0.304	0.13	-0.108	-2	-0.317	1.15	-0.472 (inactive)	-0.296	0.0603	1.02 (inactive)
C=C1C2CC3C(=C4C(CO[C@@H]4[C@H]4CCCN4S(=O)(=O)c4ccccc4[N+](=O)[O-])C4C(=O)N(C)C(=O)C34)CC2C(=O)N1C (stereo not given in full)	-0.523 (inactive)	-0.147	4.07 (inactive)	0.0975 (inactive)	-0.513 (inactive)	-0.0387 (inactive)	0.0973	0.228 (inactive)	0.569 (inactive)	0.751	-0.704	0.332	-0.0708	-3.31	-1.28	-1.83	-0.543 (inactive)	0.485	-0.347	-0.123 (inactive)
COCCOC(=O)N1C(=O)[C@@]2(c3ccccc31)[C@H](C(=O)N1CCN(c3ncccn3)CC1)[C@H]1C(=O)O[C@H](c3ccccc3)[C@H](c3ccccc3)N1[C@@H]2c1ccc(OCCO)cc1	1.18 (inactive)	-0.244	16.4 (active)	3.96 (inactive)	0.779 (inactive)	1.24 (inactive)	0.242	0.351 (inactive)	0.798 (inactive)	0.55	1.16	-0.069	1.39	-0.198	-0.156	1.38	0.865 (inactive)	-0.459	-1.27	0.218 (inactive)
